Results from PubChem BioAssay (Tox21).
Values without a mark were called inactive. Entries that show only a call come without a potency. Active and inactive are the calls of the source. The call rests on the fitted dose curve; in most records, active means well fitted curve in the direction sought with a large enough effect in the repeat runs; inconclusive means weak or mixed curves; inactive means flat fitted curve, though single readings scatter.

Experiment: qHTS assay to test for compound auto fluorescence at 460 nm (blue) in HepG2 cell free culture (AID 720685)
Conditions: Cell-free culture medium, blue autofluorescence 405/460 nm; series mostly up to 91.3 µM
Description: U.S. Tox21 Program National Center for Advancing Translational Sciences [NCATS] NIH Chemical Genomics Center [NCGC] U.S. Environmental Protection Agency [EPA] National Institutes of Environmental Health Sciences [NIEHS] National Toxicology Program [NTP] U.S. Food and Drug Administration [FDA] Tox21 Assay Overview: Compound auto fluorescence often interferes with screening of the compound library against various biological targets and signaling pathways. Some of these compounds may have fluorophoric properties. Such properties may interfere with the assay outputs resulting in false positives and/or negatives. To decrease such complications and ensure the compound activities are relevant in terms of biological response, the Tox21 10K compound library was screened for auto fluorescence. From the fluorophores used as reporter signals in our screening assays, the auto fluorescence equivalencies of compounds against three fluorophores have been evaluated: Triamterene, Fluorescein and Rose Bengal sodium for blue, green and red fluorescence, respectively. The fluorescence intensities were measured using Excitation/Emission wavelengths at 405/460nm, 485/535nm and 540/590nm for blue, green and red labels, respectively. This assay includes the blue fluorescence data.
Tox21 Assay Protocol Summary: 5 uL of culture medium (MEM containing 10% FBS) per well was dispensed into black wall/clear bottom 1536-well plates using a Multidrop Combi Dispenser (ThermoFisher Scientific, Waltham, MA). After 23 nL compound or DMSO vehicle was transferred into assay plate by a pintool work station (Kalypsys, San Diego, CA), fluorescence intensities in the assay plates were measured by an Envision (PerkinElmer, Shelton, CT) plate reader using three labels for measuring blue, green and red fluorescence at […] 460, 535 and 590nm respectively.
With `CC1CCc2nccnc21` (stereo not given) the Potency was “inactive”.
In the case of `CC/C=C\C/C=C\C/C=C\CCCCCCCC(=O)OCC`, the Potency is reported as “inactive”.
For `COc1ccc2nc(S(=O)Cc3ncc(C)c(OC)c3C)[nH]c2c1` (stereo not given), the Potency was “inactive”.
In the case of `c1ccc(CNc2ncnc3c2ncn3C2CCCCO2)cc1` (stereo not given), the Potency is reported as “inactive”.
For `O[C@@H](CNC[C@H](O)[C@H]1CCc2cc(F)ccc2O1)[C@@H]1CCc2cc(F)ccc2O1`, the Potency was “inactive”.
For `CC1=CC[C@@H]2C[C@H]1C2(C)C`, the fluorescence, % of fluorescent control was 0.0508% [at 18.6 µM].
In the case of `Nc1nc2ccc(OC(F)(F)F)cc2s1`, the Potency is reported as “inactive”.
For `CCC1CCC(CCC(=O)O)C1` (stereo not given), the Potency was “inactive”.
In the case of `Cc1ccc2c(c1[N+](=O)[O-])C(=O)c1ccccc1C2=O`, the Potency is reported as “inactive”.
In the case of `CC1CCCO1` (stereo not given), the Potency is reported as “inactive”.
With `CCSC(=O)N(CC)CC` the Potency was “inactive”.
In the case of `Cc1cccc2sc(N)nc12`, the Potency is reported as “inactive”.
With `Cc1ccc(Cl)cc1N` the Potency was “inactive”.
In the case of `O=C(NC(Cc1cc(=O)[nH]c2ccccc12)C(=O)O)c1ccc(Cl)cc1` (stereo not given), the Potency is reported as “inactive”.
With `CCCCCCCCCCCC(=O)OCC(O)CO` (stereo not given) the Potency was “inactive”.
For `CCCc1nc2c(C)cc(-c3nc4ccccc4n3C)cc2n1Cc1ccc(-c2ccccc2C(=O)O)cc1`, the Potency was “inactive”.
For `CCN(CC)c1ccc(C(=C2C=CC(=[N+](CC)CC)C=C2)c2ccc(S(=O)(=O)O)cc2S(=O)(=O)[O-])cc1`, the Potency was “inactive”.
For `Nc1ccc(N=Nc2ccc(N)cc2)cc1`, the Potency was “inactive”.
For `CC(C)c1ccc(C#N)cc1`, the Potency was “inactive”.
In the case of `O=[N+]([O-])C1(Br)COCOC1`, the Potency is reported as “inactive”.
With `O=C(Nc1ccc(C(=O)O)c(O)c1)c1ccccc1` the Potency was “inactive”.
In the case of `O=P(O)(O)Oc1ccccc1`, the Potency is reported as “inactive”.
With `CC[C@H]1OC(=O)[C@H](C)[C@@H](O[C@H]2C[C@@](C)(OC)[C@@H](O)[C@H](C)O2)[C@H](C)[C@@H](O[C@@H]2O[C@H](C)C[C@H](N(C)C)[C@H]2O)[C@](C)(O)C[C@@H](C)C(=O)[C@H](C)[C@@H](O)[C@]1(C)O` the Potency was “inactive”.
In the case of `COc1cc(NCc2ccc3nc(N)nc(N)c3c2C)cc(OC)c1OC`, the Potency is reported as “inactive”.
With `CC1C(C)(C)C2=C(C(=O)CCC2)C1(C)C` (stereo not given) the Potency was “inactive”.
In the case of `CC(=O)NNC(C)=O`, the Potency is reported as “inactive”.
For `CCCCCCC(O)CCOC(C)=O` (stereo not given), the Potency was “inactive”.
For `COc1ccc(-n2nc(C(F)F)cc2-c2ccc(S(C)=O)cc2)cc1` (stereo not given), the Potency was “inactive”.
In the case of `O=C(O)CCC(=O)OC[C@@H](NC(=O)C(Cl)Cl)[C@H](O)c1ccc([N+](=O)[O-])cc1`, the Potency is reported as “inactive”.
With `O=C(O)c1cc(Cl)cc(Cl)c1O` the Potency was “inactive”.
For `CCN(CC)c1cccc(O)c1`, the Potency was “inactive”.
In the case of `CC(=O)C(C)=O`, the Potency is reported as “inactive”.
In the case of `CNC1CCCN(c2c(F)cc3c(=O)c(C(=O)O)cn(C4CC4)c3c2OC)C1` (stereo not given), the Potency is reported as “inactive”.
With `CCCCCCOC(=O)CCCCC` the Potency was “inactive”.
With `C[C@H](CS)C(=O)N1CCC[C@H]1C(=O)O` the Potency was “inactive”.
For `CC(C)COC(=O)c1ccc(O)cc1`, the Potency was “inactive”.
For `CCc1ccc(C)cc1`, the Potency was “inactive”.
With `CCC(C)(C)C(=O)O` the Potency was “inactive”.
In the case of `COc1cc(S(=O)(=O)Nc2ccccc2)c(OC)cc1N`, the Potency is reported as “inactive”.
In the case of `COc1ccc(C(=O)NCc2ccc(OCCN(C)C)cc2)cc1OC`, the Potency is reported as “inactive”.
